# Screens (PubChem)
# The entries come from a sample that favours hits as a whole.
# Pf apPOL block: Pf-apPOL DNA polymerase inhibition | inhibition, % at 10 µM | Recombinant Pf-apPOL, molecular beacon fluorescence, 1.5 h | 210,000 tested, 0.25% active
# mHTT-CaM PPI inh: inhibitors of human mutant huntingtin-calmodulin interaction | inhibition, % at 15 µM | 190,000 tested, 3.6% active | AlphaScreen His-mHTT/GST-CaM binding, luminescence;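 also: 0% = both proteins with DMSO and 100% = one protein alone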
# Target sequence (P42858 whole entry, looked up, stated change not applied): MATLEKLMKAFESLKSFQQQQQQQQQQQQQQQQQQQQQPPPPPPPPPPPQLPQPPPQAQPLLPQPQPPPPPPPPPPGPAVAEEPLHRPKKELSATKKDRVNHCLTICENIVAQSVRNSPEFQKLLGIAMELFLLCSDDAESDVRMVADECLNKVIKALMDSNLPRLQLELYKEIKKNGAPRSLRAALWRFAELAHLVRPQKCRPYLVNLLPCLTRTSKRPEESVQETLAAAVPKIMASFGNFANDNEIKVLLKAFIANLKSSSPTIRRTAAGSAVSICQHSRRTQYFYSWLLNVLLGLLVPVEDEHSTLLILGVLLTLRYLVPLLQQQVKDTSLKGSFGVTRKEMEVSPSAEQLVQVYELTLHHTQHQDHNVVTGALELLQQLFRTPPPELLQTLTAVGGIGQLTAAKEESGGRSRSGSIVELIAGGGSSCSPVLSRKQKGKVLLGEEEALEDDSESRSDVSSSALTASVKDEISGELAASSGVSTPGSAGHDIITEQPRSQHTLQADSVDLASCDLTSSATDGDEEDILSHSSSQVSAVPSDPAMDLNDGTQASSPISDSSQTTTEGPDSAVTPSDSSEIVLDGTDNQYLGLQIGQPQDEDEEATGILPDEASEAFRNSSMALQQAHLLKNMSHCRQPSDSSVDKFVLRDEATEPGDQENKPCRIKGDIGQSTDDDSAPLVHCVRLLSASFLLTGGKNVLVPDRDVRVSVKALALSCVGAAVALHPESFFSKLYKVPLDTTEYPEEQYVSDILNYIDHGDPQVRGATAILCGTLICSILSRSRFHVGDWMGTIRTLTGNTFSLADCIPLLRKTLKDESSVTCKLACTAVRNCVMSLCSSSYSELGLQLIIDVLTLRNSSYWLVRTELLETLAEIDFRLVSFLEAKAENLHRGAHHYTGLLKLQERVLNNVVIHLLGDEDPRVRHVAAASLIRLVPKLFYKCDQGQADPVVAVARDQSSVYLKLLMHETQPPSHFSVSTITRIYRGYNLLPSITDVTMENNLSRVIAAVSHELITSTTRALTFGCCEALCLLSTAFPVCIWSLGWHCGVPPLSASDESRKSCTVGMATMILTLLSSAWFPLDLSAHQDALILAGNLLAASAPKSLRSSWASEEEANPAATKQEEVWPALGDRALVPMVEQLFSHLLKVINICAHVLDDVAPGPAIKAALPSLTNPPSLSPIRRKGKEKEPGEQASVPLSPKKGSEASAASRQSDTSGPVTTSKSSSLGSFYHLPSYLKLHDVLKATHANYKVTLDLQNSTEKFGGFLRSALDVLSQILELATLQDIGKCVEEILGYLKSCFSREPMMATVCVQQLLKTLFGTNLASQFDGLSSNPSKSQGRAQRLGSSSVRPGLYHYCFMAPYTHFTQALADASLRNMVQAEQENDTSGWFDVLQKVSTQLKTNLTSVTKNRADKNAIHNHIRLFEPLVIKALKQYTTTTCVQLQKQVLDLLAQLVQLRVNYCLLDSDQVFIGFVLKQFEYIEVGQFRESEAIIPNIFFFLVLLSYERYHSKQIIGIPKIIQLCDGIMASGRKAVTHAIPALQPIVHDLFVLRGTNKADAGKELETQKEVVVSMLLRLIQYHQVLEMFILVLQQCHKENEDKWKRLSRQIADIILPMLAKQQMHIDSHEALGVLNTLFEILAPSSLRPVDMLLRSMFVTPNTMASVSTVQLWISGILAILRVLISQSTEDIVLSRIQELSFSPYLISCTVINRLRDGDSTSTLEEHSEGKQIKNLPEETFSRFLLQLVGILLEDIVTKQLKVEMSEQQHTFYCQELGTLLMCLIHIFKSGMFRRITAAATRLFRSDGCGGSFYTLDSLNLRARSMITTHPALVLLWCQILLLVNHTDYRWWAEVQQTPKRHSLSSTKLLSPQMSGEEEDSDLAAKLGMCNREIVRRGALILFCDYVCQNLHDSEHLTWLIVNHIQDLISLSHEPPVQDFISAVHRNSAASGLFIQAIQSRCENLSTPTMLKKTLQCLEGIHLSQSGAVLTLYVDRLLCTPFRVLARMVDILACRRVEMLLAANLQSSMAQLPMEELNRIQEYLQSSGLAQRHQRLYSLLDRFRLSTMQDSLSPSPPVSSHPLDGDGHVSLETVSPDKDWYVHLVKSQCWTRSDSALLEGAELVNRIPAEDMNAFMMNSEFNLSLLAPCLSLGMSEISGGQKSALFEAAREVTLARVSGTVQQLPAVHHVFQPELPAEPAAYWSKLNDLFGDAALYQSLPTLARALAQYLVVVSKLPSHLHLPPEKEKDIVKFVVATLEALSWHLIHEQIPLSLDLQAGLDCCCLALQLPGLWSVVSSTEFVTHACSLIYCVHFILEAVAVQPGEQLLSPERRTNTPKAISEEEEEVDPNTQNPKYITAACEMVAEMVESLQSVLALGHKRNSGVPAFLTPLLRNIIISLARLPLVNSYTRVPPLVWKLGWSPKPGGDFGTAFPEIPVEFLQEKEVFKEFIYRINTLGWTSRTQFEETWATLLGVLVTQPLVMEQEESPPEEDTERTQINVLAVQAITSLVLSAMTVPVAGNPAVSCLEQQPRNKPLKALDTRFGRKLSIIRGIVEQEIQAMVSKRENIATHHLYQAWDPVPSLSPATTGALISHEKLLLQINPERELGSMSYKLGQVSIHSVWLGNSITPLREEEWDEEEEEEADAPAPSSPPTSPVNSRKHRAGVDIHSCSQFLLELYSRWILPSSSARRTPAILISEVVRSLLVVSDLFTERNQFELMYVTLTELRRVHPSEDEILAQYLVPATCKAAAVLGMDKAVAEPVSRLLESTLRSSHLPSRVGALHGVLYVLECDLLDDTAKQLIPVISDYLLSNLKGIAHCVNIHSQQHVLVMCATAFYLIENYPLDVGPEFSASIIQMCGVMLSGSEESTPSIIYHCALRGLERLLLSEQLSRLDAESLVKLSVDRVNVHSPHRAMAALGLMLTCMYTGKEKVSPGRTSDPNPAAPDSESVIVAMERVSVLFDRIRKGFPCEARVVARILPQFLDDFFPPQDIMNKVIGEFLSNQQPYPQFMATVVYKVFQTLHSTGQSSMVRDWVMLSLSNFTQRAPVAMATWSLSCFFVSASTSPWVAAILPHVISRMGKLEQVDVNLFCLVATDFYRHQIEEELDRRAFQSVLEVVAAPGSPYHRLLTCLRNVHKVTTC
# Starred values were filed as active, the others as inactive; . = no result given. Rule as the data show it: active = inhibition above about 50%; inactive = the rest.
SMILES,Pf apPOL block,mHTT-CaM PPI inh
CN1CCc2cc(C(CNC(=O)C(=O)Nc3cccc(C(F)(F)F)c3)N(C)C)ccc21 (stereo not given),-4,53*
c1ccc(NC(c2ccccc2)c2ccncc2)cc1 (stereo not given),-2,5
O=[N+]([O-])c1ccc(-c2noc(C3CCCCC3)n2)cc1,-7,4
CCOC(=O)c1c(-c2ccccc2)oc2c1cc(OC(=O)c1cc(OC)c(OC)c(OC)c1)c1ccccc12,58*,7
Cn1c(=O)n(C)c2cc(/C=C3\C(=O)NN(c4ccc(Br)cc4)C3=O)ccc21,5,2
CCN1CCN(c2nc(C(=O)NC)cs2)CC1,0,-2
COc1ccc(NC(=O)c2c(Cl)cc(Cl)nc2Cl)cc1,-1,-8
COc1ccc([N+](=O)[O-])cc1NC(=O)COc1ccc(C)cc1,-19,-2
O=C(N1CCCCC1c1nncn1CC1CC1)C1(c2ccccc2)CC1 (stereo not given),3,-8
Cc1ccc(Cl)cc1N1CCN(CCCNC(=O)C2(n3cccc3)CCCCC2)CC1,-12,86*
CCOc1ccccc1CNC(=O)CN1CCc2ccccc2C1C(=O)N1CCCCC1 (stereo not given),-2,25
COc1ccccc1C1CN(C(=O)c2cccs2)CC1C(=O)N1CCOCC1 (stereo not given),-3,4
CCC(C)c1ccccc1OCC(O)CNC(C)(C)C (stereo not given),-7,-6
COC(=O)c1cccc(C(=O)Nc2ccc(Cl)cc2C)n1,-3,-7
Cc1cccn2c(=O)c3cc(C(=O)NCc4ccco4)c(=N)n(CCc4ccccc4)c3nc12,-8,50*
O=[N+]([O-])c1cccc(-c2noc(COc3ccc(Cl)cc3)n2)c1,-1,-1
Cc1ccc(-c2noc(C3CCCN3S(=O)(=O)c3ccc(F)c(Cl)c3)n2)cc1 (stereo not given),-3,-15
Cc1ccc(NC(=O)c2ccc(-c3csc(C)n3)cc2)cc1,-10,-2
COc1ccc(-c2nc3s/c(=C\c4ccc(-c5ccc(C(C)=O)cc5)o4)c(=O)n3n2)cc1,-7,2
CC1=CC(c2ccc(Cl)cc2)n2nc(NC(=O)c3ccccc3)nc2N1 (stereo not given),2,16
CC(C(=O)Nc1ccccn1)N1C(=O)C2C3C=CC(C3)C2C1=O (stereo not given),2,3
O=[N+]([O-])c1cc(Nc2ccccc2)c(C=Nc2ccccc2)c([N+](=O)[O-])c1,3,51*
COc1ccc(-c2nc3ccc(C)cn3c2NC(=O)C2CCCC2)cc1,-3,51*
COc1ccc(C2/C=C\CN(CC3CCCCC3)CC(=O)N2Cc2ccc(F)cc2)cc1 (stereo not given),-3,34
COc1ccc(Cl)cc1NC(=O)c1c(NCc2cccnc2)sc2c1CCC2,-16,93*
SMILES,Pf apPOL block,mHTT-CaM PPI inh
O=S(=O)(c1ccccc1Br)N(Cc1ccccc1)CC(O)COCc1ccccc1 (stereo not given),1,98*
CN1c2ccccc2C(C)(C)C12C=Cc1cc([N+](=O)[O-])ccc1O2 (stereo not given),-6,-4
COc1ccccc1N1CCN(Cc2cc([N+](=O)[O-])c(O)c3ncccc23)CC1,2,100*
COc1cc(/C=C2/SC(c3ccc(C)cc3)=NC2=O)ccc1O,1,53*
O=C(Nc1nnc(-c2ccco2)o1)c1cnccn1,-7,-9
Cc1nc2ccccn2c1-c1csc(Nc2ccc(N)cc2)n1,1,63*
COc1ccc(C(=O)Nc2ccc(N(C)C)cc2)cc1[N+](=O)[O-],-6,58*
O=C(NCCC1CCN(S(=O)(=O)c2ccccc2)CC1)Nc1ccccc1Cl,0,46
Cc1nc(-c2c(-c3c(C)cc(O)cc3O)n[nH]c2C(F)(F)F)cs1,-102,2
Cc1ccnc(N2CCCC(C(=O)NCCCN3CCCc4ccccc43)C2)n1 (stereo not given),6,52*
O=C(NCCC1CCN(S(=O)(=O)c2ccc(F)cc2)CC1)Nc1ccccc1,-2,29
O=C(c1cccc(F)c1)N1CCCC(c2ccnc(Nc3ccccc3)n2)C1 (stereo not given),0,18
CC1(C)CC(=O)C2=C(C1)N=C1c3ccccc3C(=O)C1C2c1cc([N+](=O)[O-])ccc1O (stereo not given),-6,53*
O=C1Nc2c(Br)cc(Br)cc2/C1=C/c1ccco1,-6,12
Nc1nc(NC(=O)c2ccc([N+](=O)[O-])cc2)nn1-c1ccccc1,-7,-4
O=C(O)c1cc(-c2ccc(Cl)cc2)oc1C(F)(F)F,-50,.
O=C(NCC1COC2(CCCC2)O1)C12CC3CC(CC(C3)C1)C2 (stereo not given),-6,-5
O=C1c2ccccc2C(=O)N1c1ccc(N2C(=O)c3ccccc3C2=O)c(Cl)c1,0,20
Cc1cc(C2(c3ccc(O)c(C)c3)C(=O)Nc3c(C)cc([N+](=O)[O-])cc32)ccc1O,-4,86*
